In article PMC7862700, “An all-to-all approach to the identification of sequence-specific readers for epigenetic DNA modifications on cytosine”:

Experiments:
Experiment in all cases: DAPPL (digital affinity profiling via proximity ligation, sequencing); 10 mM Tris-HCl pH 7.5, 50 mM NaCl, 1 mM DTT, 4% glycerol, room temperature, 30 min; GST-TFs on glutathione beads, 16-mer random dsDNA library, 0.1% formaldehyde crosslink after washing; high values mean tight binding
Conditions in all cases: protein: recombinant; tags: N-terminal GST; dsDNA, one strand shown
[1] = biological target: T1, ERF (Homo sapiens, UniProt P50548 1-548)
T1 sequence: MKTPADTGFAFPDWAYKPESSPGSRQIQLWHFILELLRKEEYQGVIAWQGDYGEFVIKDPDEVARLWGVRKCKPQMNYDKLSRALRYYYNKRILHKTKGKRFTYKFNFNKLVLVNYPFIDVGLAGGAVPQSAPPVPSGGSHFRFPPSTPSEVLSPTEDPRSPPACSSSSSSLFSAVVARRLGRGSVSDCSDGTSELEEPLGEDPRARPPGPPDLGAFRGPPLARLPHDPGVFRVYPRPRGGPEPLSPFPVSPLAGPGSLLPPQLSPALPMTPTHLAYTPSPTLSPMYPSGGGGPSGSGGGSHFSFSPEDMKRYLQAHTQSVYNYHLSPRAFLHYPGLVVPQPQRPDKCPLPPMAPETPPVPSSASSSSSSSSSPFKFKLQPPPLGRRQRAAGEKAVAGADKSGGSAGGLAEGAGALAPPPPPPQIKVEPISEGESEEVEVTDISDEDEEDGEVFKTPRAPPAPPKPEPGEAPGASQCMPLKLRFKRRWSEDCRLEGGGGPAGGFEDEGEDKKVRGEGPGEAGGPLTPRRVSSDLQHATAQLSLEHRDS
Summary of the method: (§1)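 GST fusions of human transcription factors were expressed in yeast and captured with glutathione beads. Once given DNA barcodes and pooled alongside a tag-only sample, they were incubated for 30 min at room temperature with 200 nmole of a random double-stranded 16-mer DNA library in Tris/NaCl/DTT/glycerol buffer, then washed, crosslinked (0.1% formaldehyde), proximity-ligated, PCR-amplified and sequenced on an Illumina NextSeq500. The binding signal of each hexamer is its read frequency for a factor divided by its frequency for the tag-only sample.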

[2] = biological target: T2, ETV3L (Homo sapiens, UniProt Q6ZN32 1-361)
T2 sequence: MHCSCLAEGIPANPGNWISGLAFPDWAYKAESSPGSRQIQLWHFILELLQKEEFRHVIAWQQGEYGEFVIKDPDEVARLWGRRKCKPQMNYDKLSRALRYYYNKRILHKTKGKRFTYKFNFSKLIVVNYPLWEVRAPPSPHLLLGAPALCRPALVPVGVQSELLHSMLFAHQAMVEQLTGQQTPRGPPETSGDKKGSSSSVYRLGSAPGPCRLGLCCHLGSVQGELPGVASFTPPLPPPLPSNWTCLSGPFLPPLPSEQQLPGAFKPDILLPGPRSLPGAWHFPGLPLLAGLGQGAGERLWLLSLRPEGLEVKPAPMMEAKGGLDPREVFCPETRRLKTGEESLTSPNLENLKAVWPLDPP
Summary of the method: as §1

[3] = biological target: T3, ETS2 (Homo sapiens, UniProt P15036 1-469)
T3 sequence: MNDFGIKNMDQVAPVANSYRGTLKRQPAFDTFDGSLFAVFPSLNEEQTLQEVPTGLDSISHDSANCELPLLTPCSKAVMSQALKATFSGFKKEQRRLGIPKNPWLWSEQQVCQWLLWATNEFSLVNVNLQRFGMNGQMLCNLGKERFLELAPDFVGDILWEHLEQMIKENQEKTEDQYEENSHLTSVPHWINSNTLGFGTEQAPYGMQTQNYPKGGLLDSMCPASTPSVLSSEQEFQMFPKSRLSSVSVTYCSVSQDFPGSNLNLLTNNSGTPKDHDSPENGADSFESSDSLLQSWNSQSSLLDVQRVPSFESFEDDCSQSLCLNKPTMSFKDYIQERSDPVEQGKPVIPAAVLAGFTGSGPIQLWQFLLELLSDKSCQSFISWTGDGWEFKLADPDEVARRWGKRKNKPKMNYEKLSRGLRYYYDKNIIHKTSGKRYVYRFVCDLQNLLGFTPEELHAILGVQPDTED
Summary of the method: as §1

[4] = biological target: T4, SPDEF (Homo sapiens, UniProt O95238 1-335)
T4 sequence: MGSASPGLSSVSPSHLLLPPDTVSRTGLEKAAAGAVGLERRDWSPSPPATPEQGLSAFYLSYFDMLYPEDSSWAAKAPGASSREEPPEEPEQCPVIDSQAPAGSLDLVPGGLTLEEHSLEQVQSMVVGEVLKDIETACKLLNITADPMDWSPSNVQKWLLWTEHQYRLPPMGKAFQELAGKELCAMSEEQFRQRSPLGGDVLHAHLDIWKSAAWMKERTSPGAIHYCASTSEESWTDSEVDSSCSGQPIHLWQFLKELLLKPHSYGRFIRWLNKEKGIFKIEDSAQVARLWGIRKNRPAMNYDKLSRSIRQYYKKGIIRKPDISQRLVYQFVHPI
Summary of the method: as §1

[5] = biological target: T5, ETV7 (Homo sapiens, UniProt Q9Y603 1-341)
T5 sequence: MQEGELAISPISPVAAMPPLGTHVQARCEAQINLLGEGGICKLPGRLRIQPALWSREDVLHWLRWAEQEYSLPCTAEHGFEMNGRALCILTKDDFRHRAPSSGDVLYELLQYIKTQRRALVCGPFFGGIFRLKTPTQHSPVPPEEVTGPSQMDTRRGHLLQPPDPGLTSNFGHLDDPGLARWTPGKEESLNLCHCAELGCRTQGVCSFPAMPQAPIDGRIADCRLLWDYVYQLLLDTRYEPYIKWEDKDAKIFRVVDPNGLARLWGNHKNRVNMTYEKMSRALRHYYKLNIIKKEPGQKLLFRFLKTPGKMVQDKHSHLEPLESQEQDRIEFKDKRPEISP
Summary of the method: as §1

[6] = biological target: T6, ELF5 (Homo sapiens, UniProt Q9UKW6-2 1-255)
T6 sequence: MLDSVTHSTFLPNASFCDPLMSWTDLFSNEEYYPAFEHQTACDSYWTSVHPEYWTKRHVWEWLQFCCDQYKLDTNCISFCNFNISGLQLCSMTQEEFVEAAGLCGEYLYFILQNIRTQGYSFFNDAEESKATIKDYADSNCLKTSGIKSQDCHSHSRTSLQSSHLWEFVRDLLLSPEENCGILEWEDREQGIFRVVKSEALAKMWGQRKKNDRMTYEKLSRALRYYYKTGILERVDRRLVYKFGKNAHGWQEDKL
Summary of the method: as §1

[7] = biological target: T7, ETV3 (Homo sapiens, UniProt P41162-2 1-143)
T7 sequence: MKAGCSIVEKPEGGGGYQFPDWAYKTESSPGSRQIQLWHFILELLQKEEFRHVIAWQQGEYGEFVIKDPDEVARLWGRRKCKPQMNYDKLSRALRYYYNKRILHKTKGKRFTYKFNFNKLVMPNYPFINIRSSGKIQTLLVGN
Summary of the method: as §1

[8] = biological target: ETV6 (Homo sapiens, UniProt P41212 1-452)
Sequence of ETV6 (P41212 whole entry): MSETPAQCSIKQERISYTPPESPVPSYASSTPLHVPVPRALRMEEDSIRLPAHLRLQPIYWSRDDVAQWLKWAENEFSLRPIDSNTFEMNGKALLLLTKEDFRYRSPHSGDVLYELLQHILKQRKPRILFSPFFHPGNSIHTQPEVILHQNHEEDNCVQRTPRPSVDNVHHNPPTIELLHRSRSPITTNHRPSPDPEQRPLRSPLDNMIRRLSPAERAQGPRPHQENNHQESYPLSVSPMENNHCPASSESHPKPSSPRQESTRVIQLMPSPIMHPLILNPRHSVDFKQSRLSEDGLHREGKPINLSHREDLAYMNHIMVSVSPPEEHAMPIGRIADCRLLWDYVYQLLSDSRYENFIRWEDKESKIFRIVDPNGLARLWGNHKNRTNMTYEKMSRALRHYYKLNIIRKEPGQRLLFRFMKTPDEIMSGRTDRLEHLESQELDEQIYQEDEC
Summary of the method: as §1

Sequence	binding signal [1]	binding signal [2]	binding signal [3]	binding signal [4]	binding signal [5]	binding signal [6]	binding signal [7]	binding signal [8]
GTTTCG	1.38 fold enrichment (6-mer frequency, TF over GST control)	1.33 fold enrichment (6-mer frequency, TF over GST control)	1.15 fold enrichment (6-mer frequency, TF over GST control)	1.27 fold enrichment (6-mer frequency, TF over GST control)	1.27 fold enrichment (6-mer frequency, TF over GST control)	1.12 fold enrichment (6-mer frequency, TF over GST control)	1.32 fold enrichment (6-mer frequency, TF over GST control)	1.23 fold enrichment (6-mer frequency, TF over GST control)
CTTGGT	1.34 fold enrichment (6-mer frequency, TF over GST control)	1.47 fold enrichment (6-mer frequency, TF over GST control)	1.45 fold enrichment (6-mer frequency, TF over GST control)	1.51 fold enrichment (6-mer frequency, TF over GST control)	1.49 fold enrichment (6-mer frequency, TF over GST control)	1.37 fold enrichment (6-mer frequency, TF over GST control)	1.34 fold enrichment (6-mer frequency, TF over GST control)	1.44 fold enrichment (6-mer frequency, TF over GST control)
CTTCCA	1.55 fold enrichment (6-mer frequency, TF over GST control)	1.52 fold enrichment (6-mer frequency, TF over GST control)	1.45 fold enrichment (6-mer frequency, TF over GST control)	1.45 fold enrichment (6-mer frequency, TF over GST control)	1.36 fold enrichment (6-mer frequency, TF over GST control)	1.64 fold enrichment (6-mer frequency, TF over GST control)	1.41 fold enrichment (6-mer frequency, TF over GST control)	1.76 fold enrichment (6-mer frequency, TF over GST control)
TTCTTA	1.21 fold enrichment (6-mer frequency, TF over GST control)	1.4 fold enrichment (6-mer frequency, TF over GST control)	1.24 fold enrichment (6-mer frequency, TF over GST control)	1.4 fold enrichment (6-mer frequency, TF over GST control)	1.38 fold enrichment (6-mer frequency, TF over GST control)	1.35 fold enrichment (6-mer frequency, TF over GST control)	1.34 fold enrichment (6-mer frequency, TF over GST control)	1.4 fold enrichment (6-mer frequency, TF over GST control)
ATTATT	1.11 fold enrichment (6-mer frequency, TF over GST control)	1.17 fold enrichment (6-mer frequency, TF over GST control)	1.16 fold enrichment (6-mer frequency, TF over GST control)	1.11 fold enrichment (6-mer frequency, TF over GST control)	1.25 fold enrichment (6-mer frequency, TF over GST control)	1.15 fold enrichment (6-mer frequency, TF over GST control)	1.18 fold enrichment (6-mer frequency, TF over GST control)	1.13 fold enrichment (6-mer frequency, TF over GST control)
TTACTT	1.49 fold enrichment (6-mer frequency, TF over GST control)	1.37 fold enrichment (6-mer frequency, TF over GST control)	1.48 fold enrichment (6-mer frequency, TF over GST control)	1.45 fold enrichment (6-mer frequency, TF over GST control)	1.43 fold enrichment (6-mer frequency, TF over GST control)	1.54 fold enrichment (6-mer frequency, TF over GST control)	1.58 fold enrichment (6-mer frequency, TF over GST control)	1.62 fold enrichment (6-mer frequency, TF over GST control)
ATGATG	1.27 fold enrichment (6-mer frequency, TF over GST control)	1.41 fold enrichment (6-mer frequency, TF over GST control)	1.27 fold enrichment (6-mer frequency, TF over GST control)	1.22 fold enrichment (6-mer frequency, TF over GST control)	1.43 fold enrichment (6-mer frequency, TF over GST control)	1.25 fold enrichment (6-mer frequency, TF over GST control)	1.43 fold enrichment (6-mer frequency, TF over GST control)	1.38 fold enrichment (6-mer frequency, TF over GST control)
AACAAT	1.31 fold enrichment (6-mer frequency, TF over GST control)	1.26 fold enrichment (6-mer frequency, TF over GST control)	1.27 fold enrichment (6-mer frequency, TF over GST control)	1.2 fold enrichment (6-mer frequency, TF over GST control)	1.24 fold enrichment (6-mer frequency, TF over GST control)	1.36 fold enrichment (6-mer frequency, TF over GST control)	1.32 fold enrichment (6-mer frequency, TF over GST control)	1.31 fold enrichment (6-mer frequency, TF over GST control)
